Drawing on PubChem BioAssay, this text covers z-score and composite z-score for twelve compounds.

A short description of assay [1]: HepG2 liver cancer cell viability effects, profiling panel, resazurin fluorescence, 24 h, PK04 Diversity Set (AID 1172). Further: test concentration not given here. As to conditions: higher = more signal.
Assay [2] in a line: basal S. cerevisiae growth modulation, no modifier, primary screen, OD600, strain BY4716, 24 h, basal condition (AID 1173). To be noted: OD600, 24 h, higher = more signal, called active from +8 up or from −8 down.
Assay [3] is described as follows: MM1S myeloma cell viability, profiling panel, resazurin fluorescence, basal, 24 h, PK04 Diversity Set (AID 1174).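 Further: MM1S multiple myeloma cell line; test concentration not given here.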 As to conditions: higher = more signal, called active from +8 up or from −8 down.
The target in assay [4] is Dihydroorotate dehydrogenase (quinone), mitochondrial (Plasmodium falciparum (isolate 3D7)) (UniProt Q08210). The assay is described as follows: PfDHODH enzyme inhibitors, primary screen, biochemical, C-terminal His tag, absorbance 600 nm (AID 1175).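 Further: recombinant parasite enzyme with a five histidine tag at its C terminus; test concentration not given here.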 To be noted: DCIP absorbance 600 nm, higher = more signal, called active from +8 up or from −8 down.
A short description of assay [5]: P. aeruginosa biofilm formation inhibitors, primary screen, strain PAO1, LB-PBS medium, absorbance 600 nm (AID 1176). Further: test concentration not given here. To be noted: P. aeruginosa PAO1 growth/biofilm, A600, 12 h; higher = more signal.
Assay [6] in a line: S. cerevisiae RM11-1a growth modifiers, primary screen, strain RM11-1a, OD600, basal, 24 h (AID 1177).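 Further: cultures grown under basal conditions with no added stressor; test concentration not given here.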 To be noted: OD600, 24 h, higher = more signal, called active from +8 up or from −8 down.
Assay [7] is described as follows: E. coli acrAB mutant growth effects, primary screen, E. coli filamentation inducers, strain DRC39, OD650, 24 h (AID 1178).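 Further: growth measured as culture turbidity by optical density at 650 nm; test concentration not given here.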 To be noted: higher = more signal, called active from +8 up or from −8 down.
A short description of assay [8]: E. coli acrAB mutant growth effects, primary screen, E. coli filamentation inducers, strain DRC39, OD650, 48 h (AID 1179).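 Further: screen aims at cell division blockers that make cells filament.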 To be noted: E. coli DRC39 delta-acrAB growth, higher = more signal, called active from +8 up or from −8 down.
Assay [9] in a line: RPMI8226 myeloma cell viability, profiling panel, resazurin fluorescence, basal, 24 h, PK04 Diversity Set (AID 1180).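 Further: RPMI8826 multiple myeloma cell line at 5000 cells per well; test concentration not given here.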 As to conditions: higher = more signal. (Resazurin is reduced to fluorescent resorufin, in cell work by metabolically active cells.)
The target of assay [10] is E3 ubiquitin-protein ligase XIAP (Homo sapiens) (UniProt P98170). Put plainly: XIAP binders, primary screen, biophysical, small-molecule microarray, fluorescence 635 nm (AID 1181).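 Further: score merges 667 nm emission and signal to noise over triplicate slides.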 As to conditions: small-molecule microarray binding, higher = more signal.

The source made the active and inactive calls. Unless noted, how the calls were made is not given here.

Chain of Dihydroorotate dehydrogenase (quinone), mitochondrial (Plasmodium falciparum (isolate 3D7)) (Q08210 whole entry, looked up): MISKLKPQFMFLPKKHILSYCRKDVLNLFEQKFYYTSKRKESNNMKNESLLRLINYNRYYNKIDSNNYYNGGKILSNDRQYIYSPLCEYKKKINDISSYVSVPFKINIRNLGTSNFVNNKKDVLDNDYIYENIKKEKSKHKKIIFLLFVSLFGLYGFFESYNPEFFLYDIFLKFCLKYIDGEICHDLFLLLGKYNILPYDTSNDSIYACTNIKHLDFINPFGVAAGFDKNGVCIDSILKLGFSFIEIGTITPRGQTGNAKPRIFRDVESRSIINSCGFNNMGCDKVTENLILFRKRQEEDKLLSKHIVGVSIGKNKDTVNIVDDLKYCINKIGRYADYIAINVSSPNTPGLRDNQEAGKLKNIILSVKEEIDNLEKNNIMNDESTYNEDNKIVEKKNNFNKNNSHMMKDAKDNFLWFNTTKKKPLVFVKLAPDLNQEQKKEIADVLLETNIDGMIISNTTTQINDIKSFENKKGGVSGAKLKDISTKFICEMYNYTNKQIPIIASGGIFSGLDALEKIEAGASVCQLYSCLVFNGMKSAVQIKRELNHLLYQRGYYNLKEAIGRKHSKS
Chain of E3 ubiquitin-protein ligase XIAP (Homo sapiens) (P98170 whole entry, looked up): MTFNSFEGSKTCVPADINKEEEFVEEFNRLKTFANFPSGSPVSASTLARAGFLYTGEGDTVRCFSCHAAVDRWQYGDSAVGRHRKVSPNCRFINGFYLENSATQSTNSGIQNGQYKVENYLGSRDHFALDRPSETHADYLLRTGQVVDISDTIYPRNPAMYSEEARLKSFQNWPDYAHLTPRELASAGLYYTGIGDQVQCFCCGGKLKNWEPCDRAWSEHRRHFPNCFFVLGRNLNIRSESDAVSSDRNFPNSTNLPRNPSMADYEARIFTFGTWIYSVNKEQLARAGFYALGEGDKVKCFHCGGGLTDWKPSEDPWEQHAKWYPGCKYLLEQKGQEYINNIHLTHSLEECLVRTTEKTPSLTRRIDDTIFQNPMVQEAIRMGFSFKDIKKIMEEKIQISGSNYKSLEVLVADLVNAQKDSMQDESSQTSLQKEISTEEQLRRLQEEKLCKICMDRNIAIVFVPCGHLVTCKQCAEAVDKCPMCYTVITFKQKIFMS

In the case of `O=C(NCc1ccc(F)cc1)[C@H]1C[C@H]2C(=O)N3CCC[C@H]3C(=O)N2[C@H]1c1ccc(O)cc1`, the z-score is -0.388 in [1]; -0.542 (inactive) in [2]; 0.698 (inactive) in assay [3]; 2.39 (inactive) in assay [5]; -0.795 (inactive) in assay [6]; 0.639 (inactive) in [7]. The z-score in assay [8] is -0.545 (inactive); in assay [9], 0.379. Also, the results for the composite z-score in assay [4] and in assay [10] were -1.47 (inactive) and 0.33, respectively.
Take `COc1ccc([Si](C)(C)[C@@H]2[C@@H](CC(=O)N3Cc4ccccc4C[C@H]3CO)O[C@]3(C(=O)N(Cc4ccc(N5CCOC5=O)cc4)c4ccccc43)[C@H]2C)cc1`: the z-score in [1] was -0.231; in assay [2], -0.678 (inactive); in assay [3], -1.49 (inactive); in [5], 1.18 (inactive); in assay [6], 0.455 (inactive); in assay [7], 0.868 (inactive). Moreover, the z-score is 0.465 (inactive) in [8] and -0.504 in [9]. For the same compound, the composite z-score in assay [4] is -0.836 (inactive); in assay [10] it was 0.0049.
Regarding `CCCNC(=O)[C@@]1(Sc2ccc(C)cc2)CC(=O)N(Cc2ccccc2Cl)[C@@H]1c1ccc(CO)cc1I`, the z-score in [1] was 0.766; in assay [2] it was -4.16 (inactive); in assay [3] it was -3.58 (inactive); in assay [5] it was 0.034 (inactive); in assay [6] it was -0.641 (inactive); in assay [7], 0.466 (inactive). In addition, the figures for the z-score in assay [8] and in assay [9] were 1.01 (inactive) and -1.28, respectively. Further, the composite z-score in [4] is -0.139 (inactive); in assay [10], -0.302.
For the compound `CN(C)CCCCNC(=O)[C@H]1C[C@H]2C(=O)N3CCC[C@H]3C(=O)N2[C@H]1c1cccc(OCCO)c1`, the z-score in assay [1] is -0.0329; in [2], 0.949 (inactive); in assay [3], 0.299 (inactive); in assay [5], 0.202 (inactive); in [6], 1.76 (inactive); in assay [7], -0.0332 (inactive). Further, the z-score in [8] was -0.536 (inactive); in assay [9], -0.116. Further, the composite z-score in assay [4] was 0.483 (inactive); in assay [10], 0.906.
In the case of `COc1ccc([Si](C)(C)[C@@H]2[C@@H](CC(=O)N3CCC[C@H]3CO)O[C@]3(C(=O)N(Cc4ccc(N5CCOC5=O)cc4)c4ccccc43)[C@H]2C)cc1`, the z-score in [1] was -1.39; in assay [2] it was -0.793 (inactive); in [3], -2.01 (inactive); in assay [5] it was 1.06 (inactive); in [6], -0.975 (inactive); in assay [7] it was 0.0669 (inactive). The z-score was 0.459 (inactive) in assay [8] and -2.98 in assay [9]. Moreover, the composite z-score in [4] was -2.19 (inactive); in [10], 0.0819.
As for `CN(C)CCCCNC(=O)[C@H]1C[C@H]2C(=O)NCC(=O)N2[C@H]1c1ccc(O)cc1`, the z-score was 1.1 in assay [1]; -0.0401 (inactive) in assay [2]; 0.917 (inactive) in assay [3]; -0.599 (inactive) in assay [5]; 1.56 (inactive) in [6]; 0.0662 (inactive) in [7]. In addition, the z-score is -0.363 (inactive) in [8] and 0.511 in assay [9]. Moreover, the composite z-score in assay [4] was 0.373 (inactive); in [10] it was 0.147.
Consider `COCCOC(=O)N1C(=O)[C@@]2(c3cc(C#CCCO)ccc31)[C@H](c1ccccc1OCCO)N1[C@H](c3ccccc3)[C@H](c3ccccc3)OC(=O)[C@H]1[C@@H]2C(N)=O`, for which the z-score in assay [1] is -0.0989; in assay [2] it was 1.42 (inactive); in assay [3], -1.49 (inactive); in [5], -0.0199 (inactive); in assay [6], 2.34 (inactive); in [7], 0.641 (inactive). Further, the z-score is -0.605 (inactive) in assay [8] and -1.45 in assay [9]. Further, the composite z-score was -0.0125 (inactive) in [4] and -0.02 in assay [10].
As for `COC(=O)[C@@]1(Cc2ccc(OC)cc2)[C@H]2c3cc(C(=O)N4CCCC4)n(CCn4cc([N+](=O)[O-])nc4C)c3C[C@H]2CN1C(=O)c1ccccc1`, the z-score in assay [1] is -0.916; in [2] it was 0.477 (inactive); in [3], -1.72 (inactive); in [5], 2.04 (inactive); in assay [6] it was -0.123 (inactive); in assay [7], -0.784 (inactive). In addition, the z-score in [8] is -0.552 (inactive); in assay [9] it was -1.65. Moreover, the composite z-score is -0.329 (inactive) in assay [4] and 0.111 in [10].
In the case of `NC(=O)N1C(=O)C2C(C1=O)C1C=C(CCCO)C2C(C2CC2)N1Cc1sc2ccccc2c1Cl` (stereo not given), the z-score in assay [1] is 0.146; in assay [2] it was -6.04 (inactive); in assay [3], 0.691 (inactive); in assay [5], -0.0099 (inactive); in assay [6], 0.269 (inactive); in assay [7], 0.718 (inactive). The results for the z-score in [8] and in assay [9] were 0.152 (inactive) and 0.555, respectively. Further, the composite z-score in [4] is -0.744 (inactive); in [10], 0.0374.
For `O=C(NC1CC1)[C@@H]1c2ccccc2C(=O)N(Cc2cc(C(F)(F)F)cc(C(F)(F)F)c2)[C@H]1c1ccc(CO)cc1`, the z-score in assay [1] is -0.0465; in assay [2], -0.313 (inactive); in assay [3], -0.498 (inactive); in assay [5], 1.12 (inactive); in [6] it was -0.44 (inactive); in assay [7], 0.655 (inactive). In addition, the z-score is -0.261 (inactive) in [8] and 0.51 in [9]. Further, the composite z-score in [4] is -0.331 (inactive); in [10] it was -0.0448.
With `C=C(C)[C@@H]1CC=C(C(O)C2C=CC3C(=O)N(c4ccccc4)C(=O)C3N2Nc2ccc([N+](=O)[O-])cc2)CC1` (stereo not given in full), the z-score in assay [1] is -0.783; in assay [2], 0.139 (inactive); in assay [3] it was -0.66 (inactive); in assay [5], 0.741 (inactive); in [6], 0.526 (inactive); in assay [7], -1.17 (inactive). Moreover, the z-score in [8] is -1.37 (inactive); in assay [9], -0.204. Besides, the composite z-score in [4] is 1 (inactive); in assay [10], -0.0848.
As to `COc1ccc([Si](C)(C)[C@H]2[C@H](CC(=O)N3Cc4ccccc4C[C@H]3CO)O[C@@]3(C(=O)N(C)c4ccccc43)[C@@H]2C)cc1`, the z-score in assay [1] was -0.894; in [2] it was -3.38 (inactive); in assay [3], -1.97 (inactive); in assay [5], -0.695 (inactive); in assay [6], 0.0745 (inactive); in assay [7], -1.44 (inactive). Besides, the z-score in assay [8] is -1.38 (inactive); in [9], -2.06. Also, the composite z-score in [4] is -1.45 (inactive); in assay [10] it was 0.119.
